# Assay results as given in PubChem BioAssay (NCI).
# Compounds without any hit were thinned out: in the full panel of roughly 79,000, 15% have a hit. Values without a mark were called inactive. Active and inactive are the calls of the source. No stated cut-off is given here; in the data, active means growth inhibition above about 70%; inactive means the rest.
# What was measured:
# [1] = NCI Yeast Anticancer Drug Screen. Data for the rad50 strain (AID 155);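 further: 0% = growth of vehicle-only cultures of the same strain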; details: S. cerevisiae rad50 strain growth inhibition; at 50.0 µM; hits give high values
# How it was run: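 Yeast carrying a defined DNA repair defect were exposed to test compounds, and growth was compared with vehicle-treated controls to give percent inhibition.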
# [2] = NCI Yeast Anticancer Drug Screen. Data for the mec2-1 strain (AID 157); details: S. cerevisiae mec2-1 strain, at 50.0 µM, hits give high values
# How it was run: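 Readout is yeast growth inhibition, normalised to vehicle-treated controls, in the mec2-1 strain exposed to compound.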
# [3] = NCI Yeast Anticancer Drug Screen. Data for the sgs1 mgt1 strain (AID 161);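 further: 0% = growth of cultures given vehicle only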; details: S. cerevisiae sgs1 mgt1 strain, at 50.0 µM, hits give high values
# How it was run: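 Compounds are added to genetically altered yeast, and growth is compared with cultures given vehicle alone to give percent inhibition.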
# [4] = NCI Yeast Anticancer Drug Screen. Data for the cln2 rad14 strain (AID 165);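 further: 0% = growth equal to vehicle treated cultures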; details: S. cerevisiae cln2 rad14 strain, at 50.0 µM, hits give high values
# How it was run: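 Relative to vehicle controls, growth inhibition of compound-treated cln2 rad14 yeast was recorded.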
# [5] = NCI Yeast Anticancer Drug Screen. Data for the bub3 strain (AID 167); details: S. cerevisiae bub3 mutant strain, at 50.0 µM, hits give high values
# How it was run: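 Compounds were applied to a genetically altered yeast strain carrying a cell-cycle control defect. Growth inhibition was scored against vehicle-treated controls.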
# [6] = NCI Yeast Anticancer Drug Screen. Data for the mlh1 rad18 strain (AID 175); details: S. cerevisiae mlh1 rad18 strain growth inhibition; at 50.0 µM; hits give high values
# How it was run: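 Test agents were incubated with a yeast strain of defined genotype (DNA damage repair defect). Inhibition of growth was derived by comparison with vehicle-exposed cultures.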
Structure (SMILES),growth inhibition [1],growth inhibition [2],growth inhibition [3],growth inhibition [4],growth inhibition [5],growth inhibition [6]
Cc1ccccc1/C=C1/N=C(c2ccccc2)OC1=O,-27.3%,-17.4%,-19.7%,0.9%,-14.4%,-6.85%
O=[N+]([O-])c1cc(Br)ccc1P(=O)(O)O,9.25%,8.8%,-1.25%,7.85%,16.9%,-4.95%
CN1C(=O)c2cnc3ccccc3c2C1(O)c1ccccc1 (stereo not given),-1.75%,1.35%,2.4%,5.25%,0%,3.9%
N=c1c2ccccc2nc2oc3ccc(Cl)cc3n12,-15.4%,-32.5%,-6.25%,-0.45%,15.6%,-8.55%
C1C[S][Ge]2([S]CCS1)[S]CCSCC[S]2,-10.4%,-30.5%,-16.6%,-15.5%,-30.6%,-14.8%
CCOC(=O)C(O)(NC(=O)Nc1ccc(F)cc1)C(F)(F)F (stereo not given),-22.4%,-22.3%,-72.9%,-35.9%,-37.3%,-60.9%
CC(C)CCC(=S)N1CCN(c2ccccc2)CC1,-0.4%,7.25%,2.2%,-45.1%,2.05%,-17.4%
CC(=O)Nc1ccc(C(=O)NN2C(=O)C(Cl)C2c2ccccc2)cc1 (stereo not given),-22.1%,-18.4%,-49.4%,-10.2%,-28.8%,-28.6%
CC(O)CN1CCN(CC(C)O)C(C)C1 (stereo not given),-10.1%,1.65%,0%,1.35%,-7.2%,4.75%
CC/C(=N/N(C)C)C(=O)O,-29.4%,-3.9%,-5.3%,-10.6%,-17.1%,-16.3%
CN(C)C=NC1CC(C)(C)NC(C)(C)C1,-18.2%,2.2%,3.1%,-49.1%,13.2%,-12.9%
CCCCCCCCCCCCOP(=O)(CC(=O)NCc1cc(C(C)(C)C)c(O)c(C(C)(C)C)c1)OCCCCCCCCCCCC,-1.55%,3.3%,21.9%,-7.3%,-2.9%,-9.9%
O=Cc1ccc(F)cc1[N+](=O)[O-],1.1%,3.65%,-15.8%,1.1%,-2.25%,-17.2%
CC(=O)Nc1nc(Cl)c2ncn(C3OC(COC(=O)c4ccccc4)CC3OC(=O)c3ccccc3)c2n1 (stereo not given),10.2%,3.1%,-8.8%,2.6%,10.6%,4.5%
CCN(CC)C(=O)c1cc([N+](=O)[O-])c(=O)n2c1[nH]c1ccccc12,-17.9%,6.8%,-59.6%,23.1%,-18.5%,-5.85%
CC1SC2(C(=O)Nc3ccccc32)N(c2ccc(O)cc2)C1=O (stereo not given),6.25%,-2.75%,9.45%,2%,7.9%,14.8%
NCC1CC1,19.1%,-2.25%,9.75%,8.65%,-11.8%,14.7%
CCCS(=O)(=O)CCC(=O)c1cccs1,-0.05%,-12.1%,-8.4%,-19%,-1.85%,5.95%
CC(=O)c1cccc(NC(=O)C(=O)C(C2OC(=O)c3ccccc32)[N+](=O)[O-])c1 (stereo not given),5.45%,11.6%,17.6%,11.4%,3.2%,8.5%
C/C(CCc1ccccc1)=N\Nc1ccc([N+](=O)[O-])cc1[N+](=O)[O-],-31.9%,-44.6%,-2.9%,-17%,-17.4%,-19.4%

Structure (SMILES),growth inhibition [1],growth inhibition [2],growth inhibition [3],growth inhibition [4],growth inhibition [5],growth inhibition [6]
CCC(=O)C(C)C(=O)C(=O)NCCNC(=O)C(=O)C(C)C(=O)CC (stereo not given),19.9%,-1.3%,2.75%,-16.6%,-8.5%,-25.6%
O=S(=O)(Nc1cccc(F)c1)c1ccc(F)cc1,-12.5%,-10.4%,-3.6%,0.3%,-9.95%,11.6%
COc1cc(C=O)ccc1OC(=O)Nc1ccc(F)c([N+](=O)[O-])c1,0.8%,30.4%,19.1%,-2.45%,28.1%,14.7%
COc1ccc2nc3cc(Cl)ccc3c(NN3CCN(CCO)CC3)c2c1,-24.1%,-7.9%,-20.1%,0.25%,2.3%,-3.6%
O=C(Nc1ccccc1Br)c1cccc([N+](=O)[O-])c1O,37.5%,35.2%,45.5%,38.2%,29.4%,37.1%
Cc1c(Br)[n+](=O)c2ccccc2n1[O-],1.6%,6.45%,17.4%,14.2%,11.9%,21.9%
CC1(C)C2CCC(=O)C1CC2 (stereo not given),6.75%,14.2%,-22.6%,12.7%,-37.4%,-43.5%
COc1cc(C(CC#N)CC#N)cc(OC)c1OC,-3.4%,-15.8%,25.8%,6.45%,8.95%,8%
COC(=O)c1ccc(C(=O)OC)c2nc3cc(Cl)ccc3nc12,-7.05%,-10.2%,-35.5%,-29.2%,-10.6%,-40.1%
OB(O)c1cccc(B(O)O)c1,-4.2%,-28.7%,-3%,-7.45%,-21.9%,-10.1%
O=C(N/N=C/c1ccc(Cl)cc1)C(c1ccccc1)N1CCCCC1 (stereo not given),4.7%,-2.65%,-0.2%,4.6%,8.55%,13.7%
CC(Cl)CNC(=O)Nc1cccc2c1CCCC2 (stereo not given),3.45%,10.2%,-1.9%,-48.6%,-22.2%,-1.4%
Nc1nc2c(c(=O)[nH]1)C(c1ccccc1)C(c1ccccc1)C2 (stereo not given),-2.85%,-8.65%,3.8%,-27.4%,-9.5%,0.15%
Clc1ccc(-c2nnc(-c3ccccc3)o2)cc1Cl,-8.4%,-24.8%,-0.4%,16%,-18.9%,-6.5%
CSCCC(NC(=O)NS(=O)(=O)c1ccc(C)cc1)C(=O)O (stereo not given),-4.3%,-16.1%,-2.3%,20.2%,6.45%,9.55%
Cn1c(=O)c2c(nc(NN)n2C)n(C)c1=O,1.15%,-10.8%,-2.65%,-25%,10.9%,4.7%
C/C(=N/Nc1ccc([N+](=O)[O-])cc1[N+](=O)[O-])C(CC(C(=O)NCc1ccccc1)/C(C)=N\Nc1ccc([N+](=O)[O-])cc1[N+](=O)[O-])C(=O)NCc1ccccc1 (stereo not given),5.25%,-16.5%,-0.1%,-5.05%,21.1%,11.8%
COc1cccc(/C=C\c2ccc(O)cc2)c1,87% (active),91% (active),92% (active),92% (active),91.2% (active),91.5% (active)
COCOc1ccc(C(=O)C(C)c2ccc(OCOC)cc2OCOC)c(O)c1 (stereo not given),39.4%,17.2%,26.8%,23.2%,40.8%,36.8%
CCCCNC(=O)OCC,-34.5%,-25.6%,2.4%,-26.8%,-0.35%,5.9%
